Screening results: PubChem, National Center for Advancing Translational Sciences (NCATS)
Sampled rows, rich in hits. Any-hit rate of the full collection: about 1.3%.
KCNH2 3.1 block = inhibitors of human KCNH2 3.1 potassium channel isoform; AID 720553; 340,000 compounds, 0.95% hits; U2OS KCNH2 3.1, thallium flux FluxOr; stronger effect = lower value; activity change, % (tested at about 1.8 µM);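 active means maximum activity change below -70%; inconclusive means maximum activity change from -70% to -50%; inactive means maximum activity change above -50%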;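 further: thallium influx rate constant from kinetic fluorescence after stimulation buffer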
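Steps: virus added to U2OS suspension (4 h, RT, dark); medium with 10% FBS added, cells plated, 37 C overnight; FluxOr/Red40 loading buffer 45 min RT; stimulation buffer, 2 min kinetic read; rate constant normalized.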
hERG WT inh = inhibitors of human wildtype KCNH2 potassium channel; activity change, % at 1.84 µM; AID 720551; 340,000 compounds, 0.37% hits; U2OS, BacMam KCNH2, thallium flux FluxOr; stronger effect = lower value;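 active means maximum activity change below -70%; inconclusive means maximum activity change between -70% and -50%; inactive means maximum activity change above -50%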
Target sequence (Q12809 whole entry, looked up): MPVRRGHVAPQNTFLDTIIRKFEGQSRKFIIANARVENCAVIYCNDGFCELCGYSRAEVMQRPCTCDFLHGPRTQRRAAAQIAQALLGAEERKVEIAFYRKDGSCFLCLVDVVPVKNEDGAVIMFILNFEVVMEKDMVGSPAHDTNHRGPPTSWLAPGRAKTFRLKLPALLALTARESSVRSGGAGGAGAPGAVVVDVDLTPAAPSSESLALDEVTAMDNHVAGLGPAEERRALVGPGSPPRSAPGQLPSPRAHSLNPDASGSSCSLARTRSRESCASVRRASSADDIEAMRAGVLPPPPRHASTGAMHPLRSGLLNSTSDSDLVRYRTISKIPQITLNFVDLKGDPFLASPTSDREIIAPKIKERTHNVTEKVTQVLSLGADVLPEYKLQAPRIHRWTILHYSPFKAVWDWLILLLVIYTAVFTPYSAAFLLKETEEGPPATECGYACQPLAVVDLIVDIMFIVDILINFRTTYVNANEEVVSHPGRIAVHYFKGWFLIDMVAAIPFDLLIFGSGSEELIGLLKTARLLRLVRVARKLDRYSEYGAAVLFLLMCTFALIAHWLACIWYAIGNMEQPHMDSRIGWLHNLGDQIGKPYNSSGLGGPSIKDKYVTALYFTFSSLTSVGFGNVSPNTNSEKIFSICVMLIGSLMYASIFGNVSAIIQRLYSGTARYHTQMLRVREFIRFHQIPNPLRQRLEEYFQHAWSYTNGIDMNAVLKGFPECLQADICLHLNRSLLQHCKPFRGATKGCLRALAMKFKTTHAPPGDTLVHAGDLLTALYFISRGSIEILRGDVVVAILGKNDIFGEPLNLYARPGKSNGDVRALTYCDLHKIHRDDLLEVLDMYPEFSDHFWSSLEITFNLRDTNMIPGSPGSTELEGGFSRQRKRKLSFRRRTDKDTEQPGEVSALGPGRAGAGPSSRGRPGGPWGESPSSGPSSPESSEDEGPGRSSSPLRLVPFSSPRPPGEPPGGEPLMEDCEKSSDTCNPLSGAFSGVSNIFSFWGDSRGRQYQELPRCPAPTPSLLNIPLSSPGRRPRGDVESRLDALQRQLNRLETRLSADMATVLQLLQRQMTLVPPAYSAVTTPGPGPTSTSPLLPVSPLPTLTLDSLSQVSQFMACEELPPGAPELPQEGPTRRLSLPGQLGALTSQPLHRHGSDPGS
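U2OS cells were transduced with wild-type KCNH2 virus (2.03 x 10^8 / mL) for 4 h at room temperature, then cultured overnight at 37 C. Thallium flux was read with FluxOr dye. Rate constants were normalized to DMSO controls.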
TRPV1 PAM = human TRPV1 potentiation. TRPV1-expressing cells, Fluo-8 calcium influx, capsaicin EC20 potentiation. potentiation, % at 8.33 µM. 320,000 compounds, 0.02% hits; in the data active means potentiation above about 80%; inconclusive means between about 30% and that limit
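TRPV1-expressing cells were cultured overnight at 35.5C and loaded with Fluo-8 calcium dye for 40 to 90 min at room temperature. After a 10 s baseline, compound was added and calcium influx was read kinetically for 3 min (ex 480/em 520 nm).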
TRPV1 ag = human TRPV1 agonism. activation, % at 8.33 µM. AID 540275. 320,000 compounds, 0.19% hits. Q8NER1. TRPV1-expressing cells, Fluo-8 calcium influx, agonist mode; in the data active means activation above about 80%; inconclusive means between about 30% and that limit
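Fluo-8 calcium influx in TRPV1-expressing cells, kinetic read (ex 480/em 520 nm). Compound added and read 3 min for agonist activity, followed by capsaicin at EC20 final and 2 min further read for enhancement.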
Numbers stand for hits; n = inactive; u = inconclusive; x = not tested or not shown; + = active, no number; ! = not confirmed by another sample.

SMILES	KCNH2 3.1 block	hERG WT inh	TRPV1 PAM	TRPV1 ag
COC(=O)c1ccccc1NC(=O)CSc1nc2sc3c(c2c(=O)[nH]1)CCCC3	x	x	n	n
Fc1ccc(N2CCN(C3=Nc4cccc5cccc3c45)CC2)cc1	-80	+	n	n
COc1ccc([N+](=O)[O-])cc1C(=O)NCCOc1ccc(Cl)cc1	n	n	n	n
O=C(Nc1cccc2cccnc12)C(Cl)(Cl)Cl	x	x	n	n
CCC(=O)NCCn1ccc2ccccc21	n	-139.9	n	n
CC1CN(C(=S)Nc2cccc(Cl)c2Cl)CC(C)O1 (stereo unspecified)	n	n	n	n
N#Cc1ccc(OCC(O)CN2CCC(C(O)(c3ccccc3)c3ccccc3)CC2)cc1 (stereo unspecified)	-120	-144	n	n
COc1ccc(-c2nc(CS(=O)(=O)CC(=O)NC3CCC(C)CC3)c(C)o2)cc1 (stereo unspecified)	n	n	n	n
Cc1c(CC(=O)N2CCC(C(N)=O)CC2)c(=O)oc2cc3c(cc12)CCC1(CCCCC1)O3	n	n	n	n
COc1cc(C(=O)NNC(=O)CN2C(=O)NC(C)(c3ccc(C)cc3)C2=O)cc(OC)c1OC (stereo unspecified)	n	n	n	n
O=C(NCc1ccc(Cl)cc1)C1CC(O)CN1S(=O)(=O)c1ccc(Cl)cc1 (stereo unspecified)	n	n	n	n
COc1ccc(-c2cc(C(=O)Nc3cnn(Cc4ccccc4C)c3)no2)cc1OC	n	-248	n	n
COC(=O)c1[nH]c2ccccc2c1NC(=O)CN1CC(C)OC(C)C1 (stereo unspecified)	n	n	n	n
O=C(CO/N=C/c1ccc(OC(F)F)cc1)NCc1cccs1	-80	n	u	n
S=C1NCN(C2CCCCC2)CN1c1ccccc1	-96	n	u	n
COc1ccc(CCNC(=O)C2CCC(=O)N(CC3CCCCC3)C2)cc1 (stereo unspecified)	n	n	n	n
N#CC(C#N)=C1C=CC=CN1/C(=C\c1ccco1)C(=O)c1ccc(Cl)cc1	-86	n	n	u
COc1ccc2oc(C(=O)c3ccccc3)c(NC(=O)CN3CCN(C)CC3)c2c1	n	n	n	n
CCCN1CCC(=O)N([C@H](COc2ccccc2)CC(C)C)CC1	n	n	u	n
Cc1ccn2c(NC3CCCCC3)c(-c3cccc(-c4cccc(Cl)c4)c3)nc2c1	x	x	n	u
COc1ccccc1NS(=O)(=O)c1ccc2c(c1)CCN2C(=O)CCC(=O)O	n	n	n	n
Cc1cc(Br)ccc1SCC(=O)OCC(=O)Nc1ccc2[nH]c(=O)[nH]c2c1	n	n	n	u
Cc1ccccc1NC(=O)NNC(=O)COc1ccc2ccccc2c1	n	n	n	n
CCOc1ccc(NC(=S)NC(=O)Cc2ccccc2)cc1	n	n	n	87
Cc1csc2c(=O)sc(NC(=O)c3ccc(F)cc3)nc12	n	n	n	n
SMILES	KCNH2 3.1 block	hERG WT inh	TRPV1 PAM	TRPV1 ag
O=C(CCCc1ccccc1)Nc1ccnn1C1CCN(Cc2ccc(Cl)cc2)CC1	-103	n	n	n
O=C(Nc1nc(-c2nc3ccccc3s2)cs1)C1COc2ccccc2O1 (stereo unspecified)	-83	n	n	n
O=C(OCc1cn([C@@H]2C[C@H](c3ccc(Cl)cc3)N(C(=O)c3cccs3)C[C@H]2O)nn1)c1ccccc1	n	n	x	x
NC(=O)CSc1nnc(Cc2ccc3c(c2)OCO3)n1C1CCCCC1	-77	n	n	n
CN(CC(=O)Nc1ccc(Cl)c(Cl)c1)CC(=O)Nc1ccc2c(c1)OCO2	n	n	n	n
O=C(CC(=O)N1CCOCC1)N1CCOCC1	n	n	x	x
COc1c2c(cc3c1C(CC(O)Cc1ccccc1)N(C)CC3)OCO2 (stereo unspecified)	u	n	n	n
CC1CCCN(c2ccc(C(=O)Nc3cccnc3)cc2[N+](=O)[O-])C1 (stereo unspecified)	n	n	n	87
COc1cccc(/C=N/N2CCN(c3ccccc3OC)CC2)c1	-119.8	n	n	n
O=C(COc1ccc(F)cc1)NCCc1nc2ccccc2[nH]1	x	x	n	n
CN1CCN(CC(=O)Nc2c(C(=O)c3ccccc3)oc3ccccc23)CC1	-106	-101	u	n
Cc1nn(C)c(C)c1N1C(=O)c2cccc3c(N)ccc(c23)C1=O	n	n	n	93.5
Cc1csc(NC(=O)Cn2nc(C)c([N+](=O)[O-])c2C)n1	n	n	n	n
CC1(C)C(=O)N(CCN2CCC(C(=O)c3ccc(F)cc3)CC2)c2ccccc21	-75.2	n	n	n
Cc1ccc(N2C(=O)c3cccc4c(N)ccc(c34)C2=O)c2cccnc12	n	n	n	94.1
CC1CCN(c2ccc([N+](=O)[O-])cc2C(=O)O)CC1	-178	-133	n	n
CC(NC(=O)CN1C(=O)NC2(CCc3ccccc32)C1=O)c1ccccc1 (stereo unspecified)	n	n	n	n
COC(=O)C1=C(C)N(Cc2ccccc2)C(=NCCc2cccnc2)N[C@H]1c1ccc(Br)cc1	-89.2	n	n	n
O=C(CNS(=O)(=O)c1cccc(Cl)c1)Nc1ccc(-c2nc3ccccc3s2)cc1	-74	n	n	n
CCN1C(=O)C(NC(C)=O)c2cc(OC)ccc21 (stereo unspecified)	n	n	n	n
NC(=O)CC(NC(=O)c1ccccc1)c1ccc(NC2CCN(Cc3ccccc3)CC2)c([N+](=O)[O-])c1 (stereo unspecified)	n	n	u	n
COC(=O)c1[nH]c2ccccc2c1NC(=O)CN1CCN(C/C=C/c2ccccc2)CC1	-96	-94	n	n
O=C1C=C(C#Cc2ccc(Oc3ccccc3)cc2)C[C@@H](c2ccc(F)cc2)C1	n	n	x	x
CN1CCc2c(c3ccccc3n2C)C1	n	n	n	n
O=C(CCCOc1ccc(Cl)cc1)N1CCCCC1	n	n	n	89.9
SMILES	KCNH2 3.1 block	hERG WT inh	TRPV1 PAM	TRPV1 ag
CN1CCc2c(c3ccccc3n2Cc2ccccc2)C1	-77!	n	x	x
Cc1ccc(NCC(=O)N2CCN(S(=O)(=O)c3ccccc3)CC2)cc1F	n	n	n	n
CCCOc1ccc(N2C(=O)CC(N3CCN(c4ccc([N+](=O)[O-])cc4)CC3)C2=O)cc1 (stereo unspecified)	u	n	n	n
Cc1ccc(OCCNC(=O)Cc2ccc(F)cc2)cc1	n	n	n	84.3
N#CC(C#N)=C1C=CC=CN1/C(=C\c1ccco1)C(=O)c1ccc(-c2ccccc2)cc1	-85	n	n	n
O=C(NN=C1C2CC3CC(C2)CC1C3)c1ccncc1	n	-182.7	x	x
CN(C)CCCNC(=O)/C(=C\c1ccc(-c2ccc(Br)cc2)o1)NC(=O)c1ccccc1	-117	n	n	n
Nc1ccc(Sc2nc3ccccc3[nH]2)cc1	n	-83.6	n	n
Cc1ccc(C(=O)N2CCN(c3ccc(NC(=O)c4ccc5c(c4)OCCO5)cc3)CC2)cc1	-93	n	n	n
O=C(c1ccc2c(c1)OCO2)C1CCCN(Cc2ccc3cccc(F)c3n2)C1 (stereo unspecified)	-101	n	n	n
